Bioassay records deposited in PubChem BioAssay by National Center for Advancing Translational Sciences (NCATS).
Hits are enriched below; roughly 3.5% of the tested compounds scored in any of these assays.
Tau FP inhib: inhibitors of human tau fibril formation. P10636. K18 P301L tau heparin fibrillization, Alexa594 FP, 6 h. Potency, µM (doses to about 57.7 µM), for the others: at the highest dose activity, negative = inhibition, actives largely listed as inhibitors. hit rate 0.39% among 280,000. AID 1468; further: nearly all actives have a fitted effect of over 55% in size
Target sequence (P10636 561-689 P618L limits assumed): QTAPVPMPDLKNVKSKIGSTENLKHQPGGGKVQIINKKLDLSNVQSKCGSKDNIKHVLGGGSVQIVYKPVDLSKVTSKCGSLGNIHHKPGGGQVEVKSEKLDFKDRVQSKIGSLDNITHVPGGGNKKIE
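Steps: dispense K18 P301L tau (15 uM plus 0.24 uM Alexa 594 tracer, final) in pH 7 sodium acetate; add compound; add heparin (20 uM final); incubate 6 hr, 37 C; add ThT (30 uM final); after 1 hr ambient, read FP.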
TRb SRC2 PPI: TRbeta-SRC2 interaction inhibition. P10828. TRbeta-SRC2 peptide binding, fluorescence polarization; receptor liganded with 1 µM T3. Potency, µM (doses to about 106 µM), for inactives: at the highest dose activity change, negative = inhibition, hits mostly inhibitors. hit rate 0.065% among 280,000. AID 1469;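 further: plate controls were bound peptide for no effect and peptide without receptor for full effect; nearly all actives have a fitted effect of over 50% in size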
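TRb LBD 0.6 uM + Texas Red SRC2 peptide 20 nM, 1 uM T3, Tris buffer w/ 5% DMSO; compound pinned, 5 h RT; FP read ex 555/em 632; normalized to unbound and bound controls.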
JMJD2E inh: inhibitors of human JMJD2E histone demethylase; hit rate 1.6% among 230,000; B2RXH2; Potency, µM (doses to about 57.1 µM), for inactives: at the highest dose activity change, negative = inhibition, hits mostly inhibitors; AID 2147; JMJD2E catalytic domain, FDH-coupled NADH fluorescence (FDH is formaldehyde dehydrogenase);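 further: 0% = wells with enzyme and -100% = buffer wells without enzyme; nearly all actives have a fitted effect of over 50% in size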
Target sequence (B2RXH2 1-337 limits assumed): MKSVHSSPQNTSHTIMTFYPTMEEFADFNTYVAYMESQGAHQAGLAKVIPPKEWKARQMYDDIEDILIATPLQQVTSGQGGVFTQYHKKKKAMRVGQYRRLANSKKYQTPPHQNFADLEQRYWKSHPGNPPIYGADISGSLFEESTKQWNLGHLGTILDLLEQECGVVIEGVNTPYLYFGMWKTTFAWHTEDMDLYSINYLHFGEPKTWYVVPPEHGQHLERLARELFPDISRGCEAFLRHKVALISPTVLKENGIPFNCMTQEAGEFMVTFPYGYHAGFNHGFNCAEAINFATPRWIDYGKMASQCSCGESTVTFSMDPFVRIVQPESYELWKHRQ
TR SRC2 fluor cs: alters Texas Red total fluorescence, flagging assay interference | hit rate 0.29% among 280,000 | AID 1479 | Potency, µM (highest dose often 106 µM), inactives show at the top dose fluorescence change, negative = quenching | TRb/SRC2 Texas Red total fluorescence interference; active means well fitted curve in either direction with a large enough effect; inconclusive means small, poorly fitted or top-dose-only effect
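Human TRβ ligand-binding domain (0.6 uM) and Texas Red SRC2 peptide (20 nM) in Tris buffer with 1 uM T3 and 5% DMSO were incubated with pinned compound for 5 hr at ambient temperature. Total fluorescence was computed as S + 2P (555/632 nm).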
Tau ThT inhib: blocks human tau fibril formation measured by thioflavin T; recombinant tau K18 P301L, heparin-induced fibrillization, ThT fluorescence; Potency, µM (highest dose often 57.4 µM), inactives show top-dose activity, negative = inhibition, actives largely listed as inhibitors; hit rate 2.1% among 270,000; AID 1460; P10636; further: nearly all actives have a fitted effect of over 55% in size
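Heparin-induced (20 uM) aggregation of recombinant human K18 P301L tau, 15 uM unlabeled with 0.24 uM labeled, pH 7 acetate buffer, 6 hr at 37 C with compound. Fibrils quantified by 30 uM ThT fluorescence after 1 hr ambient incubation.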
Tau fluor counter: counter-screen for tau fibril formation inhibitors; tau K18 P301L Alexa594 fluorescence, heparin fibrillization; Potency, µM (top dose mostly 57.7 µM), inactives show top-dose activity change, negative = decrease; hit rate 0.93% among 280,000; AID 1463; further: nearly all actives have a fitted effect of over 55% in size
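Human tau K18 P301L (15 uM unlabeled, 0.24 uM Alexa 594-labeled) in 100 mM sodium acetate pH 7 with 20 uM heparin, 6 hr at 37 C. ThT 30 uM added, 1 hr ambient; Alexa 594 FP and total fluorescence read at 555/632 nm.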
* = called active by the depositor; u = inconclusive; x = not tested or not shown; [ ] = dose if it differs, or a comment. Unless noted, the call rests on the fitted dose curve; in most records, active means well fitted curve in the direction sought with a large enough effect; inconclusive means small, poorly fitted or top-dose-only effect, or another doubt; inactive means no such curve, though single readings can be large; an effect the other way counts as inactive or inconclusive. Unless noted, on the % scale 0 is the no-effect control and ±100 the full control effect; potency means the concentration at half of the fitted maximal effect.

SMILES	Tau FP inhib	TRb SRC2 PPI	JMJD2E inh	TR SRC2 fluor cs	Tau ThT inhib	Tau fluor counter
CN(c1ccccc1)c1ccc(/C=C(\CCC(=O)O)c2nc3ccccc3s2)cc1[N+](=O)[O-]	-21%	1%[53 µM]	-6%	-3%[53 µM]	14µM*	u
COc1ccc(-c2nc3oc4cc(OC)ccc4c(=O)c3c(=O)n2Cc2ccco2)cc1	-4%	-4%	u	-5%	u	-3%
COc1cc(/C=C2\SC(=S)N(NS(=O)(=O)c3ccccc3)C2=O)ccc1O	5%	19%	3%	8%	14µM*	-5%
CCOCCCNC(=O)/C=C1\Sc2ccccc2N(Cc2ccccc2F)C1=O	3%	-6%	u	-1%	-9%	-6%
O=C1CCCC2=C1C(c1ccc(O)c(O)c1)c1c(ccc3ncccc13)N2 (configuration not stated)	-17%	-16%	25µM*	-3%	u	u
O=C(O)c1ccc(Nc2nc(-c3cc4ccccc4oc3=O)cs2)cc1O	1%	23%	20µM*	-26%	7.9µM*	u
CC(C)CCNC(=O)c1ccc2c(c1)N(Cc1cccc(Cl)c1)C(=O)c1ccccc1S2	-8%	-1%	x	-2%	1%	-8%
COc1ccc(NC(=O)CSc2nnc(N)s2)cc1	2%	-4%	5%	-1%	1%	-4%
CCCN(CCC)CCCNC(=O)c1nn(C)c2c1CS(=O)(=O)c1ccccc1-2	8%	-17%	x	50µM*[quencher]	-15%	-13%
COc1cc(/C=C/c2ccc3cccc(OC)c3n2)c(OC(C)=O)c([N+](=O)[O-])c1	u	-9%	-6%	-5%	2.8µM*	u
CC(NC(=O)CN(C)S(=O)(=O)c1cnc[nH]1)c1ccccc1 (configuration not stated)	-3%	5%	-1%	5%	4%	2%
CC(NC(=O)C1CCCO1)c1ccccc1 (configuration not stated)	-2%	6%	0%	0%	-9%	-7%
Cc1ccc(/C=N/NC(=O)c2nnn(-c3nonc3N)c2CSc2ccc(Cl)cc2)cc1	u	3%	1%	0%	14%	-24%
CCCc1cc(-c2[nH]ncc2-c2ccc3c(c2)OCCCO3)c(O)cc1O	u	11%	u	-2%	u	10µM*[quencher]
CC/C(=N\NC(=O)c1c[nH]c2ccccc12)c1cccs1	-6%	-5%	2%	1%	-11%	-18%
COC(=O)C1=C(C)N(CCc2c[nH]c3ccccc23)C(=O)/C1=C\N(C)C	-17%	-3%	-1%	-2%	14µM*	u
CCOC(=O)c1nnc(-c2ccccc2)nc1Sc1c(Cl)cccc1Cl	-6%	-4%	8%	-1%	11µM*	u
O=C(O)CC(C(=O)O)N1C(=O)/C(=C/c2ccc(-c3nc4ccccc4s3)o2)SC1=S (configuration not stated)	u	-3%	2.8µM*	-21%	7.9µM*	-26%
CCOC(=O)[C@@]12C[C@@H]1/C(=N/O)c1ccccc1O2	0%	-2%	u	0%	-3%	-7%
Cc1c(Cl)cnc(NC(=O)COC(=O)CCC(=O)c2cccs2)c1Cl	5%	-3%	2%	-6%	-4%	-6%
O=[N+]([O-])c1ccc2nc(SCc3ccccc3Cl)sc2c1	-3%	1%	-9%	0%	u	-28%
Cc1cc(N(C)C)ccc1N=Nc1ccc2ncccc2c1	11%	2%	-25%	-7%	0.5µM*	u
O=C(O)c1cccc(N/N=C/C2=C(Cl)c3cc(Cl)ccc3SC2)c1	u	14%	-2%	u	6.3µM*	u
Cc1cc(C)c(C(=O)COc2cccnc2[N+](=O)[O-])cc1C	u	-19%	-14%	-2%	14µM*	u
COc1ccc(NC(=O)CSc2nc3c(cc2C#N)CN(C)CC3)cc1	-2%	-2%	-4%	-1%	u	-21%
SMILES	Tau FP inhib	TRb SRC2 PPI	JMJD2E inh	TR SRC2 fluor cs	Tau ThT inhib	Tau fluor counter
COc1ccccc1OCC(O)COC(N)=O (configuration not stated)	-5%	-3%	-4%	0%	-4%	-3%
Cc1cccc(CNC(=O)c2ccc(N3Cc4ccccc4Oc4ncccc43)s2)c1	5%	-4%	x	0%	0%	-25%
CCOC(=O)C1CCN(S(=O)(=O)c2cc(Br)cc3c2N(C(C)=O)C(C)C3)CC1 (configuration not stated)	5%	-8%	9%	5%	-5%	4%
Clc1ccc(Nc2ccc(-n3ccnc3)nn2)cc1Cl	u	12%	-1%	-1%	1%	13µM*[quencher]
CCNCCCNCCCCNCCCNCC	-5%	7%	-25%	0%	-4%	-7%
Cc1ccc(NC(=S)NNC(=O)c2nn(C)c(C)c2Cl)cc1	2%	2%	13µM*	-3%	-22%	-9%
CCSc1nc(N)nc(-c2cccs2)c1C#N	-9%	-9%	u	2%	-14%	-25%
COc1ccc2cc3c(N)c(C(=O)N4CCCC4)sc3nc2c1	5%	-19%	u	-4%	11µM*	u
Cc1ccc(CNS(=O)(=O)c2cc(C(=O)Nc3cccc(C(F)(F)F)c3)ccc2F)cc1	14µM*	2%	x	-1%	22%	u
COc1ccc2oc(-c3ccc(O)cc3)cc(=O)c2c1	-14%	-8%	u	-4%	u	u
CCc1nc(Nc2ccc(N3CCN(C(C)=O)CC3)cc2)c2oc3ccccc3c2n1	16%	-18%	u	u	13µM*	u
Cc1ccc(OCC(=O)Nc2ccc(Cl)c(-c3nc4ncccc4o3)c2)c(C)c1	-16%	7%	x	-3%	u	u
CCOc1cc(CNc2ccc(O)cc2)ccc1OCc1ccc(Cl)cc1	-8%	-27%[11.2 µM]	x	6%[11.2 µM]	16µM*	14µM*[quencher]
S=C1Cc2ccccc2N1	u	u	u	-13%	0.71µM*	8.9µM*[quencher]
COc1cc(Cl)c(NS(=O)(=O)c2ccc(-c3cnc(C4CC4)o3)cc2)c(OC)c1	10%	10%	x	-4%	-13%	u
CC1=NN(c2ccccc2)C(=O)/C1=C\c1cc(C)n(-c2cccnc2)c1C	-8%	0%	0%	0%	u	-20%
COc1ccc(N2C3=C(CC4=C2CCCC4=O)C(=O)CCC3)cc1	u	-23%	u	-8%	u	-30%
CC(NC(=O)Nc1ccc(O)cc1)(C(F)(F)F)C(F)(F)F	u	35µM*	u	3%	22µM*	u
COC(=O)c1ccc(CN(C(C)=O)c2ccccc2)o1	-2%	-8%	-4%	-6%	5%	8%
